mIDH1 inhibitor: blocks human mutant IDH1 R132H enzyme; O75874; Potency, µM (top dose mostly 76.6 µM), for inactives: at the highest dose activity change, negative = inhibition, actives largely listed as inhibitors; IDH1-R132H enzyme, NADPH consumption, diaphorase/resazurin fluorescence; AID 602179; hit rate 0.093% among 390,000; also: potency is read from the fitted curve at half-maximal effect; % is scaled to controls: 0 for no effect and ±100 for the full control effect; nearly all actives have a fitted effect of over 65% in size
Target sequence (O75874 whole entry R132H, stated change not applied): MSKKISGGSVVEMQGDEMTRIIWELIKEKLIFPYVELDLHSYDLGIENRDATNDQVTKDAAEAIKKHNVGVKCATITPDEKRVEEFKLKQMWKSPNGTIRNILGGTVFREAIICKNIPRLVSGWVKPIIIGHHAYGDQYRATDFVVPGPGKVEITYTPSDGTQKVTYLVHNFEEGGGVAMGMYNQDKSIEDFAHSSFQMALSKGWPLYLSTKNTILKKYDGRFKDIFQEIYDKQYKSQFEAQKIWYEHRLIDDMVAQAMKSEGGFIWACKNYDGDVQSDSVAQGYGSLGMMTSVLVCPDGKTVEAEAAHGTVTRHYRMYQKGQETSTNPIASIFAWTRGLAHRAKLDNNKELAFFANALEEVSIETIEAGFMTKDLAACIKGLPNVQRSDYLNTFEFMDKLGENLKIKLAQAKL
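IDH1-R132H (0.5 ug/mL) preincubated 30 min with compound, then NADPH (0.016 mM) and alpha-KG (2 mM) added; 80 min at RT, pH 7.5. Remaining NADPH coupled via diaphorase/resazurin to fluorescence (540/590 nm); concentration-response curves normalized to no-enzyme control.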
A549 viability: counter-screen for Nrf2 inhibitors: cytotoxicity in A549 cells. A549 ARE-Fluc cells, CellTiter-Fluor viability, 18-24 h. Potency, µM (titrated, usually from 46 µM), inactives show at the top dose activity change, negative = cytotoxicity, hits mostly inhibitors. hit rate 0.16% among 390,000; also: potency is read from the fitted curve at half-maximal effect; % is scaled to controls: 0 for no effect and ±100 for the full control effect
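A549 ARE-Fluc cells in 5% FBS OPTI-MEM, 5000 cells/well, rested 2 h then exposed to compounds in concentration-response for 18-24 h at 37 °C. Viability by CellTiter-Fluor fluorescence (Ex 405/Em 525) after 30 min; luciferase luminescence (BugLite, 15 min, RT) read afterwards.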
Nrf2 block: inhibitors of Nrf2 signaling; AID 504444; A549 ARE-Fluc reporter, luciferase luminescence, 18-24 h; hit rate 2.1% among 360,000; Potency, µM (titrated, usually from 46 µM), for inactives: at the highest dose activity change, negative = inhibition, usual class: inhibitors; also: potency is read from the fitted curve at half-maximal effect; % is scaled to controls: 0 for no effect and ±100 for the full control effect; nearly all actives have a fitted effect of over 60% in size
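A549 ARE_Fluc cells (5000/well, 5% FBS OPTI-MEM) pre-incubated 2 h, then treated with compounds 18-24 h at 37C/5% CO2 in concentration-response. CellTiter-Fluor viability read first; BugLite luciferase luminescence after 15 min at room temperature gives Nrf2 activity.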
12-LOX inh: blocks human arachidonate 12S-lipoxygenase. Potency, µM (highest dose often 108 µM), inactives show at the top dose activity change, negative = inhibition, hits mostly inhibitors. hit rate 1.1% among 580,000. purified 12hLO, xylenol orange hydroperoxide absorbance. AID 1671190; also: potency is read from the fitted curve at half-maximal effect; % is scaled to controls: 0 for no effect and ±100 for the full control effect
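Purified human 12hLO at 150 nM in 25 mM Hepes, 0.01% Triton X-100, pH 7.0, preincubated 15 min at room temperature with compound. Reaction started with 40 uM arachidonic acid, 30 min at room temperature. Hydroperoxide measured by Fe-xylenol orange, 573/405 nm absorbance ratio.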
Nrf2 activator: activators of Nrf2 (ARE) signaling | hit rate 0.31% among 410,000 | Potency, µM (top dose mostly 46.1 µM), without a hit: top-dose activation, usual class: activators | AID 624171 | AREc32 ARE-luciferase reporter (MCF7-derived line), luminescence, 24 h; also: potency is read from the fitted curve at half-maximal effect; % of control where 0% means no effect; nearly all actives have a fitted effect of over 65% in size
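Luminescent ARE reporter assay in AREc32_Fluc cells: overnight plating at 37 deg C, 24 hr compound incubation, Steady-Glo added, 30 min RT before reading.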
LDHA block: inhibitors of human lactate dehydrogenase A; AID 1347041; P00338; hit rate 0.15% among 480,000; purified LDHA, NADH/diaphorase-resazurin fluorescence; stronger effect = lower value; activity change, % (values are at about 110 or 230 µM); in the data active = activity change below about -30%; inconclusive = mostly about -25% to -30%;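 also: plate controls were DMSO wells for no effect and wells without enzyme for full effect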
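Human LDH5 at 2 nM final in Tris HCl pH 7.4 with 0.06 mM NADH and 0.2 mM pyruvate, reacted 5 minutes at room temperature. Remaining NADH coupled via diaphorase/resazurin; resorufin fluorescence read at 0 and 20 minutes, normalized to enzyme-free and DMSO wells.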
* = called active by the depositor; ! = not confirmed by another sample; [ ] = remark or other dose. Hits are enriched below; roughly 2.7% of the tested compounds scored in any of these assays. Unless noted, calls follow the shape of the dose curve; as a rule, active = well fitted curve in the direction sought with a large enough effect; inconclusive = small, poorly fitted or top-dose-only effect, or another doubt; inactive = no such curve, though single readings can be large; an effect the other way counts as inactive or inconclusive.

`CN(c1cc(=O)c2ccnc(-c3cccc(C(F)(F)F)c3)c2o1)C1CCOCC1` gave 12-LOX inh -14.3%[176 µM].
CCN(C(=O)c1cc2sc3ccccc3c2s1)c1ccccc1 was read as 12-LOX inh 7.94µM* and LDHA block -3.8.
CCN(CC)C(=O)[C@H]1CC(CC(=O)NCC23CC4CC(CC(C4)C2)C3)C(=O)N2CCc3c([nH]c4ccc(OC)cc34)[C@]12C (stereo not given in full) was read as mIDH1 inhibitor 26.0%, A549 viability -7.4%, Nrf2 block 23.1µM*, 12-LOX inh inconclusive, Nrf2 activator 5.2% and LDHA block 2.1.
For O=C(/C=C\c1ccccc1[N+](=O)[O-])Nc1ccccc1 the results were mIDH1 inhibitor -8.1%, A549 viability -1.4%, Nrf2 block inconclusive, 12-LOX inh 0.0%, Nrf2 activator 11.2µM* and LDHA block -0.3.
For COc1ccc(NC(=O)CSc2nc(O)cc(=O)n2-c2ccccc2OC)cc1 the results were mIDH1 inhibitor 2.3%, A549 viability 2.7%, 12-LOX inh inconclusive, Nrf2 activator 0.1% and LDHA block 1.8.
O=C(Nc1ccc2c(c1)OCO2)N1CCN(Cc2ccco2)CC1 was read as mIDH1 inhibitor 17.2%, A549 viability 5.9%, Nrf2 block 16.4µM*, 12-LOX inh -9.6%, Nrf2 activator 0.0% and LDHA block 6.4.
CC(=O)c1c(C)[nH]c(C(=O)OCC(=O)Nc2cccc(S(=O)(=O)N3CCCC3)c2)c1C was read as mIDH1 inhibitor 3.8%, A549 viability -13.3%, Nrf2 block 14.6µM*, 12-LOX inh 0.4%, Nrf2 activator 4.8% and LDHA block -3.6.
`COC(=O)c1sccc1NC(=O)c1cccc(OC)c1` gave mIDH1 inhibitor 4.1%, A549 viability 3.1%, Nrf2 block 13.6%, 12-LOX inh 155.1%, Nrf2 activator 6.31µM* and LDHA block -8.7.
Screening Cc1nc(N/N=C/c2ccc(O)cc2O)cc(N2CCOCC2)n1 returned mIDH1 inhibitor 15.6%, A549 viability 1.7%, Nrf2 block 20.6µM*, 12-LOX inh 5.7%, Nrf2 activator 0.1% and LDHA block 2.9.
CCn1c(=O)cc(OCC(=O)Nc2ccc(C)c(F)c2)c2ccccc21 was read as mIDH1 inhibitor 1.3%, A549 viability -6.5%, Nrf2 block 16.9%, 12-LOX inh -29.7%, Nrf2 activator 0.6% and LDHA block -5.8.
`COCCn1c(C)cc(/C=N/n2cnnc2SCc2ccc(Cl)cc2)c1C` gave 12-LOX inh -5.1% and LDHA block -3.0.
`CC(C)(C)c1ccc(/C=N/NC(=S)NCc2ccccc2)cc1` gave mIDH1 inhibitor -4.4%, A549 viability 5.7%, Nrf2 block -8.8%, 12-LOX inh 44.7µM*, Nrf2 activator 0.0% and LDHA block -2.7.
For N#Cc1sc(-c2cccc(Cl)c2)cc1N the results were 12-LOX inh -18.4% and LDHA block -5.4.
`O=C(NCCN1CCC(n2c(=O)[nH]c3cc(Cl)ccc32)CC1)c1ccc(F)cc1` gave 12-LOX inh 39.8µM*.
`CC(C)c1ccccc1NC(=O)CCc1ncc(-c2ccccc2F)o1` gave 12-LOX inh inconclusive and LDHA block 6.9.
O=C(COC(=O)c1c[nH]c2ccccc12)NC1CC1 was read as 12-LOX inh -24.8% and LDHA block -15.5.
`O=C(NCc1cccnc1)/C(=C\c1ccc(-c2ccc(Br)cc2)o1)S(=O)(=O)c1ccccc1` gave mIDH1 inhibitor -23.5%, A549 viability inconclusive, Nrf2 block inconclusive, 12-LOX inh -12.0%, Nrf2 activator inconclusive and LDHA block -7.8.
For COc1cc2c[n+](C)c3c4ccccc4ccc3c2cc1OC the results were mIDH1 inhibitor 5.5%, A549 viability -7.1%, Nrf2 block 16.4µM*, 12-LOX inh -22.3%, Nrf2 activator 3.3% and LDHA block -8.0.
For Cc1ccc(C(=O)NCCn2c(N)c(C#N)c3nc4ccccc4nc32)cc1 the results were mIDH1 inhibitor 8.7%, A549 viability 16.1%, Nrf2 block -24.6%, 12-LOX inh -15.9%, Nrf2 activator -0.2% and LDHA block -0.3.
Screening CCc1nc(C)ccc1OCC(=O)NCCCN(C)C returned mIDH1 inhibitor 0.0%, A549 viability -9.6%, Nrf2 block -4.2%, 12-LOX inh inconclusive, Nrf2 activator 0.2% and LDHA block -32.8*.
For O=C(Nc1ccc2oc(-c3cccnc3)nc2c1)c1ccc(-c2ccccc2)o1 the results were mIDH1 inhibitor 2.5%, A549 viability -5.9%, Nrf2 block 13µM*, 12-LOX inh inconclusive, Nrf2 activator 9.1% and LDHA block -9.4.
Screening Cc1cc(C)n(-c2ccc(C(=O)OCC(=O)NC3CCS(=O)(=O)C3)cc2)n1 (stereo not given) returned 12-LOX inh -0.5% and LDHA block -30.4*.
For CC(=O)c1ccc(OCCCC(=O)N2CCN(S(=O)(=O)c3ccc(C(C)C)cc3)CC2)cc1 the results were mIDH1 inhibitor 0.8%, A549 viability -21.9%, Nrf2 block 20.6µM*, 12-LOX inh -8.2%, Nrf2 activator -0.2% and LDHA block -0.3.
For CCc1ccc(-c2cc(C(=O)Nn3cnnc3)c3ccccc3n2)cc1 the results were mIDH1 inhibitor 8.3%, A549 viability 1.9%, Nrf2 block 9.2µM*, 12-LOX inh inconclusive, Nrf2 activator -1.9% and LDHA block 1.2.
`COc1ccc(-c2nc3c(c(SCC(=O)Nc4cccc(O)c4)n2)Cc2c(CO)cnc(C)c2O3)cc1` gave mIDH1 inhibitor -2.1%, A549 viability 9.6%, Nrf2 block -1.1%, 12-LOX inh inconclusive, Nrf2 activator 4.8% and LDHA block -10.1.
For CCc1ccccc1NC(=O)CSc1nc2n[nH]c(C)c2c(=N)n1-c1ccc(OC)cc1 the results were mIDH1 inhibitor 1.5%, A549 viability -13.0%, 12-LOX inh 6.6%, Nrf2 activator 4.9% and LDHA block -8.9.
Screening O=C1CC(c2ccccc2)Oc2ccccc21 (stereo not given) returned mIDH1 inhibitor -2.2%, A549 viability -1.8%, Nrf2 block 9.1%, 12-LOX inh 10.3%, Nrf2 activator inconclusive and LDHA block -4.9.
For COc1ccc(-c2nc(N)n(C(=O)c3ccc(C)cc3)n2)cc1 the results were mIDH1 inhibitor 7.9%, A549 viability -6.4%, Nrf2 block 10.3µM*, 12-LOX inh 11.4%, Nrf2 activator 0.3% and LDHA block 0.2.
For CCC(=O)N(CCC(Cc1ccccc1)c1ccco1)Cc1ccco1 (stereo not given) the results were mIDH1 inhibitor 0.8%, A549 viability -17.7%, Nrf2 block 16.4µM*, 12-LOX inh -8.9%, Nrf2 activator 4.0% and LDHA block 2.5.
